# Legend:
# [1] = target: RAC-alpha serine/threonine-protein kinase (Homo sapiens) (UniProt P31749); conditions: at 0.1 µM
# [2] = target: RAC-alpha serine/threonine-protein kinase (Homo sapiens) (UniProt P31749); conditions: at 1 µM
# [3] = target: RAC-beta serine/threonine-protein kinase (Homo sapiens) (UniProt P31751); conditions: at 0.1 µM
# [4] = target: RAC-beta serine/threonine-protein kinase (Homo sapiens) (UniProt P31751); conditions: at 1 µM
# [5] = target: RAC-gamma serine/threonine-protein kinase (Homo sapiens) (UniProt Q9Y243); conditions: at 0.1 µM
# [6] = target: RAC-gamma serine/threonine-protein kinase (Homo sapiens) (UniProt Q9Y243); conditions: at 1 µM
# [7] = target: G protein-coupled receptor kinase 6 (Homo sapiens) (UniProt P43250); conditions: at 0.1 µM
# [8] = target: G protein-coupled receptor kinase 6 (Homo sapiens) (UniProt P43250); conditions: at 1 µM
# [9] = target: T1, Rhodopsin kinase GRK7 (Homo sapiens) (UniProt Q8WTQ7); conditions: at 0.1 µM
# T1 sequence (whole entry): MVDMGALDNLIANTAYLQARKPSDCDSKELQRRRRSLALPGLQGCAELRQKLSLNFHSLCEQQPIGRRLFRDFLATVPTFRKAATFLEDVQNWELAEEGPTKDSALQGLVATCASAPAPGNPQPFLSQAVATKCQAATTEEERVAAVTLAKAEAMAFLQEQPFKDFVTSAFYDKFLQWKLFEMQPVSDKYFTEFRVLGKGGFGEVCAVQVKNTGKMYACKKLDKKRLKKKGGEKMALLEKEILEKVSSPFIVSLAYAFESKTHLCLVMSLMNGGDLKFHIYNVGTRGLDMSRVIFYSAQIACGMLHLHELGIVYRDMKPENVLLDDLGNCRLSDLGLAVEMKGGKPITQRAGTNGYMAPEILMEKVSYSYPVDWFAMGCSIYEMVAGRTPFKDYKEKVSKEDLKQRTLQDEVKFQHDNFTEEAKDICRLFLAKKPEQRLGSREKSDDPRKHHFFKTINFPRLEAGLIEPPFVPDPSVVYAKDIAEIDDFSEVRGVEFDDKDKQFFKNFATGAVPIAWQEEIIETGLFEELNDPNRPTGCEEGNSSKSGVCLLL
# [10] = target: T1, Rhodopsin kinase GRK7 (Homo sapiens); conditions: at 1 µM
# [11] = target: Serine/threonine-protein kinase MRCK alpha (Homo sapiens) (UniProt Q5VT25); conditions: at 0.1 µM
# [12] = target: Serine/threonine-protein kinase MRCK alpha (Homo sapiens) (UniProt Q5VT25); conditions: at 1 µM
# [13] = target: Serine/threonine-protein kinase MRCK beta (Homo sapiens) (UniProt Q9Y5S2); conditions: at 0.1 µM
# [14] = target: Serine/threonine-protein kinase MRCK beta (Homo sapiens) (UniProt Q9Y5S2); conditions: at 1 µM
# [15] = target: Ribosomal protein S6 kinase alpha-5 (Homo sapiens) (UniProt O75582); conditions: at 0.1 µM
# [16] = target: Ribosomal protein S6 kinase alpha-5 (Homo sapiens) (UniProt O75582); conditions: at 1 µM
# [17] = target: Ribosomal protein S6 kinase alpha-4 (Homo sapiens) (UniProt O75676); conditions: at 0.1 µM
# [18] = target: Ribosomal protein S6 kinase alpha-4 (Homo sapiens) (UniProt O75676); conditions: at 1 µM
# [19] = target: Ribosomal protein S6 kinase beta-1 (Homo sapiens) (UniProt P23443); conditions: at 0.1 µM
# [20] = target: Ribosomal protein S6 kinase beta-1 (Homo sapiens) (UniProt P23443); conditions: at 1 µM
# RAC-gamma serine/threonine-protein kinase (Homo sapiens), sequence (Q9Y243 whole entry): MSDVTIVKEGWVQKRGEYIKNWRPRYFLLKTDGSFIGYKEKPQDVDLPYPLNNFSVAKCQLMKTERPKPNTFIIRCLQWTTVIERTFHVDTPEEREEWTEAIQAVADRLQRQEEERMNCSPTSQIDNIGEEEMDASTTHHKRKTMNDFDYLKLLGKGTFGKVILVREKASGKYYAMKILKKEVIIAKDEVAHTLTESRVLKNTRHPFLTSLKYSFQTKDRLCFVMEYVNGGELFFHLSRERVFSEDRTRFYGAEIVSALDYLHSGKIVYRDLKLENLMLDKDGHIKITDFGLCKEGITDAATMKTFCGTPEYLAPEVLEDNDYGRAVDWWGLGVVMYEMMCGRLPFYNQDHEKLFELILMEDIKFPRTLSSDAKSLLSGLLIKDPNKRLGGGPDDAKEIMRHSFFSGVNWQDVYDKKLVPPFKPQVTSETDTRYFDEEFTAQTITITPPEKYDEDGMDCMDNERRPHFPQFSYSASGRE
# RAC-alpha serine/threonine-protein kinase (Homo sapiens), sequence (P31749 whole entry): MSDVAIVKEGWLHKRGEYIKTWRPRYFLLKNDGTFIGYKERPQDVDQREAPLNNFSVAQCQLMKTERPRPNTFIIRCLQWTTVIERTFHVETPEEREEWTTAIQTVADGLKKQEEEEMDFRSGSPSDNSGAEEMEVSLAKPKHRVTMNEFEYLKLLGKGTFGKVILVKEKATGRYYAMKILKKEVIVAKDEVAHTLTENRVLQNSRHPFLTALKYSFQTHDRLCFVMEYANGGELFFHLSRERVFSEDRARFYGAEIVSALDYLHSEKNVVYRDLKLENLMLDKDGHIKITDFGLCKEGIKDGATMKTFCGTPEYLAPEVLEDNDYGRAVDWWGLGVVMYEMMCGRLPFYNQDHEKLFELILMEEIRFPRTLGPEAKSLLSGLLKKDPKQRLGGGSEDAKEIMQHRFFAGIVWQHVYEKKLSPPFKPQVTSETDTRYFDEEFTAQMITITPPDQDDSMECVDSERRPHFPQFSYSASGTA
# G protein-coupled receptor kinase 6 (Homo sapiens), sequence (P43250 whole entry, looked up): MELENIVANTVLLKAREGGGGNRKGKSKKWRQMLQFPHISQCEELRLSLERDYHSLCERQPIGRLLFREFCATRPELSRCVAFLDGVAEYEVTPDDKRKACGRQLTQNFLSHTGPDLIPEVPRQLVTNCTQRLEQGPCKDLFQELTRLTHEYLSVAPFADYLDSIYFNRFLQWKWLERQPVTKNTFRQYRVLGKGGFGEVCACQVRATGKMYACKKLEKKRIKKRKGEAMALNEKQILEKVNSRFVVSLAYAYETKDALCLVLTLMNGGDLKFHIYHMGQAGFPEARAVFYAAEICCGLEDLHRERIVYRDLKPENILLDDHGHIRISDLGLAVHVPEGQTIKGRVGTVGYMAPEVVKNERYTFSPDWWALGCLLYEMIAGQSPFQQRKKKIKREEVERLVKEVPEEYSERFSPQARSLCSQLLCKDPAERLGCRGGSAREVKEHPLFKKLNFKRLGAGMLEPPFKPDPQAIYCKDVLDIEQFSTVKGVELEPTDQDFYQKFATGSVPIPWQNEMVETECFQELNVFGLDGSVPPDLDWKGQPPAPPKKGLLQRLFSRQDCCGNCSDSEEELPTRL
# Ribosomal protein S6 kinase alpha-5 (Homo sapiens), sequence (O75582 whole entry, looked up): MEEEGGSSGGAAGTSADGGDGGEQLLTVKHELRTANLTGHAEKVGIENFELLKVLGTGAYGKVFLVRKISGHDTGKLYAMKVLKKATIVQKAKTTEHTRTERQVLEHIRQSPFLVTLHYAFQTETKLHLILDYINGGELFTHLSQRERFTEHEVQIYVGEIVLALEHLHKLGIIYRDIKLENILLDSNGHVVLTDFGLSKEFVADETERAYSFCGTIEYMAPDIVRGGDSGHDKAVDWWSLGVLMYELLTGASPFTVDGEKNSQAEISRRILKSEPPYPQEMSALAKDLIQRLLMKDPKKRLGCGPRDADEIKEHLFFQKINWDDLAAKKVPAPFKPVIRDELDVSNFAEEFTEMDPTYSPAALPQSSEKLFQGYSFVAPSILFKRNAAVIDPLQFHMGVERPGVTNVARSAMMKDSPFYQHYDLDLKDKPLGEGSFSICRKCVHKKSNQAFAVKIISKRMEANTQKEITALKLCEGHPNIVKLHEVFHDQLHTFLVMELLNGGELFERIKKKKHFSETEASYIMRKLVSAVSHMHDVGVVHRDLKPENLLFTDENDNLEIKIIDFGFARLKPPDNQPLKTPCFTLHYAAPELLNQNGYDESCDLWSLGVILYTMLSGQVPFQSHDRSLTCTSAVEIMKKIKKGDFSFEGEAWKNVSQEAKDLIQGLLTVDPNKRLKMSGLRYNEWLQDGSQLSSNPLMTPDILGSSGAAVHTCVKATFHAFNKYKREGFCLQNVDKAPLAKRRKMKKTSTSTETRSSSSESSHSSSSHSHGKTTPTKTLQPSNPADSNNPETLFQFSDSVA
# RAC-beta serine/threonine-protein kinase (Homo sapiens), sequence (P31751 whole entry): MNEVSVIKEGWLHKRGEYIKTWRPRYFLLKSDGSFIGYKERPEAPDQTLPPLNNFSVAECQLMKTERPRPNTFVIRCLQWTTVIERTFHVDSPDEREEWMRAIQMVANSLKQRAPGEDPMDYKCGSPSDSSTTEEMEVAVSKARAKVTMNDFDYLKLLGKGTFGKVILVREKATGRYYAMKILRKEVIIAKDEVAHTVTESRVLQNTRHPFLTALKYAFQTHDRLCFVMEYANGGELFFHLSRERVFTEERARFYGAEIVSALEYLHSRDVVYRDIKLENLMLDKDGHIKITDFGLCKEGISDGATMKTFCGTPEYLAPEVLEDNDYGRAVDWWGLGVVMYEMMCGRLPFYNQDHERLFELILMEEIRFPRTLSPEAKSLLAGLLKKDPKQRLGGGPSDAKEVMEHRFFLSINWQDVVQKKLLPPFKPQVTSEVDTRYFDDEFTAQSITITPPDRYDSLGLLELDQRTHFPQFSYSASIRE
# Ribosomal protein S6 kinase alpha-4 (Homo sapiens), sequence (O75676 whole entry, looked up): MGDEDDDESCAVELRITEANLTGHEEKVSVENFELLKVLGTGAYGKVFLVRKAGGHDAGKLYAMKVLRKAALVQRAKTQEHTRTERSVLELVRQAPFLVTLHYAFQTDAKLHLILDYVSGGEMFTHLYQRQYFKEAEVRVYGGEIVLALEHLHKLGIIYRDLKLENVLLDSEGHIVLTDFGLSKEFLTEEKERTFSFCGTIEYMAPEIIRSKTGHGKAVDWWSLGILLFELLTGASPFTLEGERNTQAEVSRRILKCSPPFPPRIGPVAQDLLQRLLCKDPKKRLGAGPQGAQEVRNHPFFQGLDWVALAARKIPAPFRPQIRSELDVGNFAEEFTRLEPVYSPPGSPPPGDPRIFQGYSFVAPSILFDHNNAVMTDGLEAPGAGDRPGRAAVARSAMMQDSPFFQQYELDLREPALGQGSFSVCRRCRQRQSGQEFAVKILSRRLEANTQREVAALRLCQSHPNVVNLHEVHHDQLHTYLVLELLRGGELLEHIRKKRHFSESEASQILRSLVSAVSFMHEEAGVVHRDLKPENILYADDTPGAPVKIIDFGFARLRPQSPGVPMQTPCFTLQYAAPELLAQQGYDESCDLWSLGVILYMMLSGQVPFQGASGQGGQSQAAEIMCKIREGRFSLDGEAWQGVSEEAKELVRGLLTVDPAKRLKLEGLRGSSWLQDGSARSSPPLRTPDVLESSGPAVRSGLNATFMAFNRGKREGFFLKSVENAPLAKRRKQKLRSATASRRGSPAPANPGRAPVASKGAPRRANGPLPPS
# Ribosomal protein S6 kinase beta-1 (Homo sapiens), sequence (P23443 whole entry, looked up): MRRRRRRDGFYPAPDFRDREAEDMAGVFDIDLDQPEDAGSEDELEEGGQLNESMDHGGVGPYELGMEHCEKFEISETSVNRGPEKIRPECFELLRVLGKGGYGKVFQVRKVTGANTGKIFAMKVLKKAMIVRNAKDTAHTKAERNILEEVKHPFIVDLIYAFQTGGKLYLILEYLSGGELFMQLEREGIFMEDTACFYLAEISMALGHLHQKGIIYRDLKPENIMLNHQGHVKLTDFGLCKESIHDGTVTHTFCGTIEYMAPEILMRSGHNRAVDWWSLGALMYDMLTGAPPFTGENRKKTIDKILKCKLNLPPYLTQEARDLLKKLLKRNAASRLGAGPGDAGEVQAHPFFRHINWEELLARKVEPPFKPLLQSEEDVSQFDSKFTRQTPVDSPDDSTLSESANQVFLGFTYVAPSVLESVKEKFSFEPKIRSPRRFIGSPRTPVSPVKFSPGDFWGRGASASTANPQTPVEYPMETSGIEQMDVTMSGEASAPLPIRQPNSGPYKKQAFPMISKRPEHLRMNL
SMILES,inhibition [1] [%],inhibition [2] [%],inhibition [3] [%],inhibition [4] [%],inhibition [5] [%],inhibition [6] [%],inhibition [7] [%],inhibition [8] [%],inhibition [9] [%],inhibition [10] [%],inhibition [11] [%],inhibition [12] [%],inhibition [13] [%],inhibition [14] [%],inhibition [15] [%],inhibition [16] [%],inhibition [17] [%],inhibition [18] [%],inhibition [19] [%],inhibition [20] [%]
N#Cc1c(NC(=O)CN2CCOCC2)sc2c1CCCC2,1.2,1.08,1.56,1,1.61,2.91,2.71,4.14,3.28,4.91,0.22,2.63,0.43,0.37,3.16,3.12,2.5,2,2.57,1.13
Fc1ccc(-c2cc(-c3c[nH]nc3-c3ccccn3)ccn2)cc1,0.11,0.95,1.68,2.45,0.98,1.5,7.85,15.7,3.52,13.4,-0.62,2.14,-1.2,-2.11,2.42,1.68,2.17,3.21,0.99,2.4
CC1=C(C(=O)Nc2cc(Cl)c3[nH]ncc3c2)C(c2ccc(C(F)(F)F)cc2)CC(=O)N1 (stereo not given),0.52,5.71,1.33,3.66,2.98,22.1,4.52,13.4,3.32,16.4,17.2,64.6,23.8,65.5,56.3,81.7,32.4,68.9,8.47,41.7
Nc1nc(-c2cccc(Cl)c2)c(-c2ccc3ncccc3n2)s1,-0.22,0.39,1.97,2.05,1.92,0.68,10.4,15.4,7.84,13.8,-0.36,5.58,-0.33,0.87,9.72,9.28,2.91,3.45,1.21,3.77
Fc1ccc(-c2nn3ncccc3c2-c2ccnc(Nc3ccc4c(c3)OCCO4)n2)cc1,0.05,0.97,1.99,1.14,0.88,1.56,2.14,1.87,1.38,5.57,1.99,20.4,-0.17,1.27,2.73,2.22,0.67,3.9,1.73,2.69
O=C(Nc1n[nH]c2cc(-c3ccc(F)cc3)ccc12)C1CC1,0.61,1.36,1.62,1.6,0.49,1.05,1.59,1.04,4.1,7.25,0.19,0.87,0.84,5.66,13.8,13.6,6.38,8.25,2,2.94
Cc1ccc2c(-c3ccnc(Nc4ccccc4)n3)c(-c3ccc(F)cc3)nn2n1,0.59,0.99,2.02,1.95,1.53,1.01,0.38,-3.54,1.12,-6.29,1.01,7.71,1.04,1.94,3.46,3.65,0.97,3.78,1.87,3.16
Nc1ncc(-c2cccc(S(N)(=O)=O)c2)c2scc(-c3ccc(F)c(Cl)c3)c12,0.6,1.09,0.29,2.33,-0.27,5.34,0.4,-0.33,6.15,6.1,-3.16,7.9,0.86,0.71,2.3,0.77,3.08,2.86,1.63,0.72
CNC(=O)c1cncc(/C=C/c2ccccc2Cl)c1,0.07,1.96,0.21,0.07,-0.57,0.32,1.74,10.9,2.3,10.8,1.52,2.33,-0.05,0.26,3.05,3.68,1.83,1.78,0.27,0.23
CN1CCC(n2cnc(-c3ccc(F)cc3)c2-c2ccnc(Nc3ccccc3)n2)CC1,0.23,1.05,0.63,0.8,2.25,5.43,2.34,2.65,2.84,6.42,0.81,10.7,1.12,2.04,1.99,3.4,1.72,3.56,0.19,1.05
COc1cccc(-n2ncc3c(N/N=C/c4ccc(F)cc4)ncnc32)c1,0.98,0.49,2,1.56,1.42,0.92,5.53,7.7,3.44,19.5,-0.63,1.53,-0.45,0.66,4.05,4.15,2.78,4.13,1.73,3.51
COC(=O)c1sc(-n2cnc3cc(OC)c(OC)cc32)cc1OCc1ccccc1C(F)(F)F,0.87,0.62,2.35,1.5,-0.55,1.41,-0.86,1.16,2.73,7.64,-0.56,-2.93,-0.49,-0.87,3.01,1.81,0.54,3.06,2.41,7.02
CCN1CCC(CC(=O)Nc2n[nH]c3nnc(-c4cccc(F)c4F)cc23)CC1,0.38,0.44,-1.36,0.79,-0.3,3.08,1.19,2.16,6.3,3.7,-3.37,0.57,0.12,0.92,0.93,-0.87,2.22,1.55,0.65,0.08

# Reference: ChEMBL document CHEMBL1961873, “Compounds: GSK PKIS; Assays: Nanosyn kinase panel” (2012)
